High-throughput results as filed in PubChem.
GLP-1R inv ag: acts as inverse agonist at human GLP-1 receptor; 410,000 tested, 1.6% active; HEK293 GLP-1R CRE-luciferase, luminescence, 24 h; GLP-1R form is constitutively active; P43220; AID 624417; Potency, µM (doses to about 38.3 µM), without a hit: at the top dose activity change, negative = inhibition, usual class: inhibitors; note: % is set by controls: 0 for no effect and ±100 for the full control effect; nearly all actives have a fitted effect of over 55% in size
Target sequence (P43220 whole entry, looked up): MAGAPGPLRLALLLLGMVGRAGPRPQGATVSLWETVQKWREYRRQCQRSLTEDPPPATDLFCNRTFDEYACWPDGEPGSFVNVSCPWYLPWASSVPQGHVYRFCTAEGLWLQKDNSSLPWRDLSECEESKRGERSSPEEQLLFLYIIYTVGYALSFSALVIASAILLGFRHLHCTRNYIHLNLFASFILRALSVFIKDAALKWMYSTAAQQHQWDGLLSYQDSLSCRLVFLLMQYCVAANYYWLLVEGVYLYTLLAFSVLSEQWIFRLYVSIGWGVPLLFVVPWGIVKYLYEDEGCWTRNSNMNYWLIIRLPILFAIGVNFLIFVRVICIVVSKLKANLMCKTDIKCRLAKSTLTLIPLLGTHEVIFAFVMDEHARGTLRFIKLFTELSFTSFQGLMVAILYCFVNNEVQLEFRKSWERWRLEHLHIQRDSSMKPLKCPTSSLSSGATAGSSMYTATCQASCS
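Seeding at 200 cells/uL, 12 h culture, 24 hr compound treatment, then luciferase reagent and a luminescence read; cells are HEK293 stably expressing a constitutively active GLP-1R plus cAMP-responsive luciferase.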
GLP-1R agonist: agonists of human GLP-1 receptor | P43220 | HEK293 GLP-1R CRE-luciferase, luminescence, 4-6 h; cells express a hypersensitive GLP-1R form | Potency, µM (top dose mostly 45.6 µM), inactives show at the highest dose activation, hits mostly activators | 380,000 tested, 0.007% active | AID 624172; note: % of control where 0% means no effect
HEK293 tox: cytotoxicity counter-screen for GLP-1 receptor inverse agonists. HEK293 cAMP-luciferase reporter cells, luminescence, 24 h. Potency, µM (top dose mostly 38.3 µM), without a hit: top-dose activity change, negative = inhibition, actives largely listed as inhibitors. 410,000 tested, 0.13% active. AID 624418;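 note: loss of luciferase light is scored as toxicity; % is set by controls: 0 for no effect and ±100 for the full control effect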
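Cells in DMEM/10% Nu serum/1% pen-strep, 1536-well format. Pre-incubated 12 h, dosed with 23 nL compound, incubated a further 24 h. Luciferase detection, 12 min at room temp, luminescence.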
Integrin act MD: activates integrin-mediated alleviation for muscular dystrophy; alpha7betagal myoblasts, beta-gal FDG fluorescence, 48 h; Potency, µM (highest dose often 38.3 µM), without a hit: at the top dose activation, hits mostly activators; 350,000 tested, 0.064% active; AID 624291;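 note: 100% = response of the positive control SU9516; nearly all actives have a fitted effect of over 60% in size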
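alpha7betagal+/- myoblasts (passage 13, 250/well) treated 48 h at 37C with compounds at 1:260 dilution of DMSO stock. Lysed, then beta-galactosidase activity read as FDG fluorescence (ex 480/em 540) after 30 min, with pre-read for autofluorescence.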
BRCA1 expr up: activators of BRCA1 expression; MCF7-BRCA1-FFLuc reporter, luminescence, 48 h; response scale: scaled: vehicle 0%, 10 µM genistein 100%; Potency, µM (top dose mostly 46.1 µM), for inactives: at the top dose activation, usual class: activators; 380,000 tested, 1.1% active; note: nearly all actives have a fitted effect of over 80% in size
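Luminescence from a BRCA1-driven firefly luciferase in MCF7 cells was the read-out, taken 15 min after substrate addition following 48 h compound exposure at 37 °C. Data were normalized to a 10 microM genistein control and DMSO vehicle.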
Active calls of the source: *; ? = inconclusive; . = no result shown; ! = not confirmed by another sample; [ ] = remark or other dose. Most compounds without a hit are left out; they make up all but 2.7% or so of the library. Calls come from the whole dose curve; as a rule, active = well fitted curve in the direction sought with a large enough effect; inconclusive = small, poorly fitted or top-dose-only effect, or another doubt; inactive = no such curve, though single readings can be large; an effect the other way counts as inactive or inconclusive. Potency is the fitted concentration of half-maximal effect.

SMILES	GLP-1R inv ag	GLP-1R agonist	HEK293 tox	Integrin act MD	BRCA1 expr up
O=C(NNC(=S)NC(=O)c1ccccc1[N+](=O)[O-])c1ccccc1Cl	9%	-3%	-12%	-4%	-31%
CCC(=O)c1cn(CC(=O)NCc2ccco2)c2ccccc12	-6%	2%	56%	4%	11µM*
COc1ccc(NC(=O)c2sc3nc(-c4cc5ccc(OC)cc5oc4=O)[nH]c(=O)c3c2C)cc1	6%	.	7%	.	.
CS/C(Nc1cc(Cl)ccc1Cl)=C(/C#N)C(=O)c1ccco1	6.3µM*	-4%	-5%	-3%	-9%
Fc1ccc(Nc2c3c(nc4ccccc24)CCC3)cc1	?	0%	-29%	-51%	-16%
c1ccc(-c2ccc(-c3cnc4n3CCCCC4)cc2)cc1	5µM*	-1%	?	0%	98%
NC(=S)NN=C1c2ccccc2-c2ccccc21	?	17%	1.4µM*	-70%	2%
Cc1cc(C)cc(NC(=S)NC(=O)C2CC2)c1	11µM*	19%	?	-6%	2%
Cc1ccc(C)c(CNC(=O)c2ccc3c(c2)nc2n3CCC(C)C2)c1 (configuration not stated)	12%	.	-12%	.	.
O=C(CC(=O)c1ccccc1)Nc1cccnc1Cl	20%	6%	3%	18%	7.1µM*
CCOC(=O)CC(NC(=O)c1cc2cc(Br)cc(OC)c2oc1=O)c1ccc(OC)cc1 (configuration not stated)	-3%	-2%	3%	.	29%
CCCc1cc(=O)oc2c(C)c3c(cc12)CN(CCc1ccc(Cl)cc1)CO3	14%	.	71%	.	.
CCN1CCN(CCC2Oc3cc([N+](=O)[O-])ccc3NC2=O)CC1 (configuration not stated)	-16%	3%	-19%	2%	4%
Fc1ccc(-n2nnc(-c3ccccc3)n2)cc1	16%	4%	1%	39%	-1%
CCCc1cc(C(=O)Nc2ccc(C(=O)c3ccc(F)cc3)cc2)n(C)n1	8.9µM*	-3%	-4%	11%	-51%
O=C(NC1CCCCCC1)C(=S)NCc1ccccc1	-15%[7.66 µM]	2%	-1%[7.66 µM]	-9%	11µM*
COc1cccc(NC(=O)COc2ccccc2C(=O)Nc2ccccc2)c1	.	.	.	.	21%
COc1ccccc1Nc1nc(-c2ccccc2Cl)c2cc(Br)ccc2n1	13%	.	6%	.	.
O=C(Nc1nc(-c2cccs2)cs1)c1cccc(S(=O)(=O)N2CCCCCC2)c1	5.6µM*	-4%	2%	-60%	-51%
CCOc1ccc(NC(=O)c2oc3ccccc3c2NC(=O)Cc2ccc(OC)c(OC)c2)cc1	-2%	9%	-14%	.	11µM*
COC(=O)c1scc(-c2ccc(C)cc2)c1S(=O)(=O)N1CCN(c2ccc(C)cc2C)CC1	?	.	3%	.	.
COc1ccccc1-c1nnc(SCCOc2ccccc2C)o1	-27%	.	11%	.	.
COc1ccc(OCc2cccc(C(=O)Nc3ccc(CN4CCCCC4)cc3)c2)cc1	?	-1%	?	-40%	-55%
CCOc1ccccc1NC(=O)CSc1nc2c([nH]c3ccccc32)c(=O)n1-c1ccccc1	-4%	.	0%	.	.
COc1ccc(C(=O)COC(=O)c2cccc(-n3cnnn3)c2)c(OC)c1	34%	12%	-5%	8%	2.5µM*
SMILES	GLP-1R inv ag	GLP-1R agonist	HEK293 tox	Integrin act MD	BRCA1 expr up
COc1ccc(CN2CCN(Cc3ccc(C)cc3)CC2)c(OC)c1	?	1%	10%	-46%	-29%
C/C(=N\NC(=O)c1cccc(C)c1O)c1ccc(NC(=O)Cc2ccccc2)cc1	-4%	0%	-21%	0%	5µM*
O=C(NCCCc1ccccc1)c1ccc(F)cc1	?	26%	-3%	24%	7.1µM*
Cc1cc(C)nc(NC(=O)c2ccc(Cl)cc2Cl)n1	12%	10%	-1%	10µM*	0%
N#Cc1c(SCC(=O)O)nc(N2CCCCC2)c2c1CCCC2	-4%	4%	-5%	-10%	-38%
Cc1ccc(S(=O)(=O)N2CN(CC3CCCO3)c3nc4ccccc4nc32)c(C)c1 (configuration not stated)	5%	3%	-18%	11µM*	-17%
Cc1ccc2c(CC(=O)Nc3ccc(S(=O)(=O)N4CCCCC4)cc3)coc2c1C	?	.	-16%	.	.
CSc1nc2ccc3nc(NC(=O)c4cccs4)sc3c2s1	8%	-1%	3%	7%	8.9µM*
CCOC(=O)CN1C(=O)S/C(=C/c2ccc3c(c2)n(C)c(=O)n3C)C1=O	29%	1%	-3%	-17%	5µM*
Cc1ccc(S(=O)(=O)NCCc2nnc3ccc(SCc4ccccc4C)nn23)cc1	-2%	.	0%	.	.
CCC(C)(c1nnnn1-c1c(C)cccc1C)N(N=O)c1ccccc1Cl (configuration not stated)	7.9µM*	-3%	-6%	?	-39%
Cc1c(Cl)c([N+](=O)[O-])nn1Cc1ccc(C(=O)N/N=C\c2cccc(Br)c2)o1	10µM*	-5%	-15%	25%	-34%
CCOC(=O)c1oc2ccc(CNCCO)c(Cl)c2c1C	0%	9%	32%	13%	11µM*
COc1ccc2c(c1)CC/C2=N\OC(=O)c1ccccc1OC	42%	11%	10µM*	15%	35%
Cc1nn(CC(=O)c2ccccc2Cl)c(C)c1[N+](=O)[O-]	?	6%	-1%	19%	10µM*
O=C(c1ccoc1)N1CCCC(N2CCN(c3ccc(F)cc3)CC2)C1 (configuration not stated)	-18%	0%	4%	31%	1%
O=C(NCc1ccco1)c1sc2cc(F)ccc2c1Cl	4%	21%	-7%	3%	13µM*
